HSD17B inhib: qHTS Assay for Inhibitors of HSD17B4, hydroxysteroid (17-beta) dehydrogenase 4; 3-hydroxyacyl-CoA dehydrogenase type-2 (Homo sapiens), Q99714; recombinant HSD17B10, NADH fluorescence kinetic; Potency, µM (top dose mostly 57.1 µM), without a hit: at the top dose activity change, negative = inhibition, actives largely listed as inhibitors; 7.6% of 75,000 active; AID 893, 2007;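 further: the protocol describes HADH2 (HSD17B10) and not the HSD17B4 of the title; potency means the concentration at half of the fitted maximal effect; on the % scale 0 is the no-effect control and ±100 the full control effect; nearly all actives have a fitted effect of over 70% in size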
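20 nM HADH2, pH 9.0 Tris/Tween; cpd preinc 15 min RT; start w/ 1 mM NAD+ + 90 uM b-hydroxybutyryl-CoA; kinetic fluor ex360/em450 q30s x 4 min; delta last-first.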
4-MU autofl: qHTS Assay for Spectroscopic Profiling in 4-MU Spectral Region | compound autofluorescence, 340/450 nm, 4-MU equivalents; active compounds read high | 11% of 59,000 active | max dye-equivalent concentration, M; in the data active means max dye-equivalent concentration above about 10 nM; inconclusive means mostly about 1.1 nM to 9.6 nM
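Intrinsic fluorescence at 340/450 nm (ex/em) was read after 15 min at room temperature in pH 8.0, 100 mM Tris. Each compound concentration expressed as 4-MU-equivalent concentration from a six-point 4-MU standard series on each plate.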
AID923: qHTS Assay for Allosteric/Competitive Inhibitors of Caspase-1: Spectroscopic Profiling in AFC Spectral Region; AID 923, 2007; compound fluorescence, AFC spectral region (405/520 nm); Potency, µM (highest dose often 57.5 µM), inactives show top-dose fluorescence increase, most hits filed as activators; 1.1% of 75,000 active; further: potency means the concentration at half of the fitted maximal effect; 0% is about no effect
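Compound autofluorescence profiled at 405 nm ex/520 nm em during kinetic caspase 1 run (50 nM enzyme, 5 uM Ac-WEHD-AFC, HEPES pH 7.5, 10 mM DTT). Titration up to 57 uM; baseline from regression intercept, normalized to AFC standard curve.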
A350 fluor: qHTS Assay for Spectroscopic Profiling in A350 Spectral Region; Compound autofluorescence, 340/450 nm, Alexa 350 dye-equivalents; active compounds read high; max dye-equivalent concentration, M; 11% of 59,000 active; in the data active means max dye-equivalent concentration above about 10 nM; inconclusive means mostly about 1.1 nM to 9.6 nM
HADH2 inhib: qHTS Assay for Inhibitors of HADH2 (Hydroxyacyl-Coenzyme A Dehydrogenase, Type II). 3-hydroxyacyl-CoA dehydrogenase type-2 (Homo sapiens), Q99714. recombinant HADH2, NADH fluorescence, beta-hydroxybutyryl-CoA. Potency, µM (titrated, usually from 57.1 µM), inactives show at the top dose activity change, negative = inhibition, usual class: inhibitors. 3.4% of 73,000 active; further: potency means the concentration at half of the fitted maximal effect; on the % scale 0 is the no-effect control and ±100 the full control effect; nearly all actives have a fitted effect of over 60% in size
Target sequence (Q99714 whole entry, looked up, one chain of several): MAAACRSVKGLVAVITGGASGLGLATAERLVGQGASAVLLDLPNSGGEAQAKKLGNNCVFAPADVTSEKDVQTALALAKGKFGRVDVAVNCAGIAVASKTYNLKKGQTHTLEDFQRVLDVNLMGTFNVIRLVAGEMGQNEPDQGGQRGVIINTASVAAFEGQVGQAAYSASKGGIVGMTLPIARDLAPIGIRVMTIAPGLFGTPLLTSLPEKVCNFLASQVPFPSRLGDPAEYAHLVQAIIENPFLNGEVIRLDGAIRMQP
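His-tagged recombinant enzyme from E. coli, 20 nM, preincubated 15 min RT with compound; reaction started with 1 mM NAD+ and 90 uM beta-hydroxybutyryl-CoA in 100 mM Tris-HCl pH 9.0. NADH fluorescence (ex 360/em 450) read over 4 min; last-minus-first difference.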
Numbers without * were called inactive; i = inactive; ? = inconclusive; . = no result given; [ ] = remark or other dose. Rows were chosen to be rich in hits. Some 13% of all compounds tested hit in one or more screens of this group. Unless noted, the call rests on the fitted dose curve; in most records, active means well fitted curve in the direction sought with a large enough effect; inconclusive means small, poorly fitted or top-dose-only effect, or another doubt; inactive means no such curve, though single readings can be large; an effect the other way counts as inactive or inconclusive.

SMILES	HSD17B inhib	4-MU autofl	AID923	A350 fluor	HADH2 inhib
CC1CC(C)CN(c2oc(-c3ccco3)nc2C#N)C1 (configuration not stated)	32µM*	1.8e-08M*	0%	2.1e-08M*	-19%
CN1C(=O)N(S(=O)(=O)c2ccc(F)c(F)c2F)C(=O)C1(C)C	-8%	1.2e-07M*	1%	8.2e-08M*	?
CCOc1ccc(-c2nc(C#N)c(N3CCCCCC3)o2)cc1	32µM*	.	0%	.	i
COc1cc(C(=O)Nc2cc(-c3nc4cc(C)ccc4o3)ccc2C)cc(OC)c1OC	?	.	0%	.	19%
CS(=O)(=O)N1CCC2(CC1)CN(Cc1nccs1)C2	7%	i	0%	i	-2%
CC(=O)Nc1ccccc1C=C1c2ccccc2-c2ccccc21	8%[11.4 µM]	i	2%[11.5 µM]	i	4%[11.4 µM]
COCC1C2CC[C@H]3C(OCc4ccc(F)cc4C(F)(F)F)OC[C@]4(C)[C@H]3C2=C(CN4C(=O)OC(C)(C)C)[C@H](C)C1COC (some centres not stated)	-19%	.	2%	.	0%
N#Cc1nc(-c2ccc(OCc3ccc(Cl)cc3)cc2)oc1N1CCC(C(N)=O)CC1	?	?	2%	?	-23%
COc1cccc(-c2cc(NCc3cccnc3)ncn2)c1	?	i	-1%	i	-6%
CCN(CC)CCCNc1oc(-c2ccc(OC)c(OC)c2)nc1C#N	32µM*	1.3e-08M*	-1%	1.6e-08M*	20µM*
COCCNC(=O)C(c1ccc(C)o1)N(C(=O)c1snc(C(N)=O)c1N)c1cc(C)cc(C)c1 (configuration not stated)	?	1.1e-07M*	6%	9.8e-08M*	-14%
O=C(O)CCc1ccc(-c2ccc(F)cc2)n1NC(=O)c1ccco1	-26%	i	-1%	?	-6%
COC(=O)c1ccc2[nH]c(C)c(CN3CCCC3)c(=O)c2c1	25µM*	3.6e-08M*	18%	5.1e-08M*	?
COc1ccc2c(c1)CCc1c(-c3noc4c3CCc3cc(OC)ccc3-4)noc1-2	4%[11.4 µM]	i	1%[11.5 µM]	i	4%[11.4 µM]
CC(C)CN1CCCC2(CCN(C(=O)c3cc(C(F)(F)F)cc(C(F)(F)F)c3)CC2)C1	-1%	i	2%	i	4%
Cc1ccc(CNC(=O)CN2CCC(C(N)=O)CC2)cc1	2%	2.9e-08M*	1%	5.7e-08M*	-2%
COC(=O)Cn1c(CCC(=O)O)ccc1-c1ccccc1	?	.	0%	.	-4%
Cc1nc2cc(-c3cccc(F)c3)nn2c(N2CCOCC2)c1C	5%	i	-2%	i	9%
CC(=O)OC[C@@H]1O[C@H](CCO/N=C(\C)CCN2CCCc3nc(C)c(C)cc32)C=C[C@@H]1OC(C)=O	?	.	3%[11.5 µM]	.	-7%[11.4 µM]
N#Cc1nc(-c2ccccc2)oc1NCCN1CCCCC1	25µM*	?	-1%	?	?
CCOc1cc(OCC)c(C(C)=O)cc1OCC	0%	.	2%	.	-6%
COc1ccccc1CN1C(=O)CCC1(C)C(=O)NCc1cccnc1 (configuration not stated)	-1%	1.2e-08M*	1%	1.3e-08M*	11%
COc1ccc2c(c1)CCc1c-2n[nH]c1C(=O)O	32µM*	i	-1%	i	?
CN(C)c1ccnc(-c2cccc(NS(C)(=O)=O)c2)n1	6%	i	-4%	i	7%
Cc1ccc(-c2nc3cc(NC(=O)C(C)C)ccc3o2)cc1	16µM*	.	2%	.	35%
SMILES	HSD17B inhib	4-MU autofl	AID923	A350 fluor	HADH2 inhib
COC(=O)c1c(NC(=O)CCc2ccc(C)o2)sc(C)c1C	32µM*	i	0%	i	?
CN(C)C(=O)c1ccc(-c2cc(NCc3cccnc3)ncn2)cc1	32µM*	i	3%	i	?
O=C1CC(c2cccc(Cl)c2)Cc2nc(N3CCOCC3)ncc21 (configuration not stated)	-7%	?	0%	?	-9%
O=C(CCCN1C(=O)c2ccccc2C1=O)Oc1ccc(F)cc1	2%	i	-2%	i	?
Cc1nc(N2CCN(c3ccccc3)CC2)nc2c1C(=O)CC(c1ccccc1)C2 (configuration not stated)	-5%	1.3e-08M*	-2%	?	-9%
COc1cccc(-c2cncnc2NC2CCNCC2)c1	-7%	i	7%	i	-4%
O=C(Nc1ccccc1)N1CCCC2(CCN(S(=O)(=O)c3ccccc3)CC2)C1	3%	i	0%	i	1%
O=S(=O)(c1ccc2c(c1)nc1n2CCC1)N1CCOCC1	1%	2.9e-08M*	1%	1.1e-08M*	-1%

High-throughput results: PubChem BioAssay, National Center for Advancing Translational Sciences (NCATS)
